Molecules are shown by their SMILES. Values without a mark were called inactive. Inconclusive results are not listed. Active and inactive are the calls of the source. Calls follow the shape of the dose curve; as a rule, active = well fitted curve in the direction sought with a large enough effect; inconclusive = small, poorly fitted or top-dose-only effect, or another doubt; inactive = no such curve, though single readings can be large; an effect the other way counts as inactive or inconclusive.

The source of these data is PubChem BioAssay (NCATS).

Experiment [1] relates to Zika virus NS2B-NS3 protease (unlinked complex). Put plainly: Primary screen GU Rhodamine qHTS for Zika virus inhibitors: Unlinked NS2B-NS3 protease assay (AID 1347159). Also: % is scaled to controls: 0 for no effect and ±100 for the full control effect; nearly all actives have a fitted effect of over 60% in size. In outline:
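Percent inhibition derives from the 15-min fluorescence change (ex 480, em 540 nm), normalized to no-enzyme and no-inhibitor wells. Reactions contained 25 nM NS2B-NS3 complex and 1.5 microM substrate in 10 mM Tris-HCl pH 8.0.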

Experiment [2] relates to Zika virus NS2B-NS3 protease (linked construct). Put plainly: Primary screen NINDS Rhodamine qHTS for Zika virus inhibitors (AID 1347160). Also: nearly all actives have a fitted effect of over 55% in size. In outline: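 In 10 mM Tris-HCl pH 8.0 containing 0.01% Tween 20, linked NS2B-NS3 protease (25 nM final) is exposed to test compounds for 15 min. Cleavage of 1.5 microM Rhodamine110 substrate is tracked by fluorescence over 15 min.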

The target of experiment [3] is Calcium and integrin-binding protein 1 (Homo sapiens) (UniProt Q99828). Put plainly: Primary qHTS for Identification of Calcium Integrin Binding Protein 1 (CIB1) Competitor (AID 1508620). Also: top concentration of the series differs between compounds; % is scaled to controls: 0 for no effect and ±100 for the full control effect. In outline: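 Fluorescence polarization competition: GST-tagged CIB1 (1 uM final) preincubated with compound 15 min at room temperature, then FITC-labelled alphaIIb peptide (100 nM final) added. After 15 min at room temperature, polarization read at Ex 480/Em 540.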

Experiment [4] concerns the target Glutathione peroxidase 1 (Homo sapiens) (UniProt P07203). Put plainly: Primary qHTS Assay for Inhibitors of Recombinant Selenoprotein Glutathione Peroxidase 1 (GPX1) (AID 1845191). Also: nearly all actives have a fitted effect of over 65% in size. In outline: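 GR-coupled assay: compounds preincubated 30 min at room temperature with GPX1, then reaction started with CHP; final 10 nM GPX1, 1 mM GSH, 0.5 mM CHP, 0.5 mM NADPH, 100 nM GR, 0.01% BSA, pH 7.5 Tris buffer. NADPH fluorescence (340/450 nm) read at 0 and 15 min.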

In experiment [5] the target is Phospholipid hydroperoxide glutathione peroxidase GPX4 (Homo sapiens) (UniProt P36969). Put plainly: Primary qHTS Assay for Inhibitors of Recombinant Selenoprotein Glutathione Peroxidase 4 (GPX4) (AID 1845192). Also: % is scaled to controls: 0 for no effect and ±100 for the full control effect; nearly all actives have a fitted effect of over 65% in size. In outline: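 GR-coupled assay: recombinant GPX4 preincubated 30 min with compound at room temperature; final 200 nM GPX4, 1 mM GSH, 0.5 mM cumene hydroperoxide, 0.5 mM NADPH, 100 nM GR, 0.01% BSA, pH 7.5 Tris. NADPH fluorescence (340/450 nm) read at 0 and 15 min.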

The target of experiment [6] is Luciferin 4-monooxygenase (Photinus pyralis) (UniProt P08659). Put plainly: Primary firefly luciferase (FLuc) qHTS assay for identification of artifact compounds. (AID 1845220). Also: nearly all actives have a fitted effect of over 60% in size. As to conditions: outcome: dose series up to 54.1 µM unless noted. In outline: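 Titrated compounds were incubated 15 min at RT, protected from light, with luciferin and ATP at 10 uM; reaction started with 10 nM FLuc, luminescence imaged at 5 min, and concentration-response fitted by Hill equation.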

For experiment [7], the system named is Nanoluciferase (engineered Oplophorus gracilirostris luciferase). Put plainly: Primary Nanoluciferase (NLuc) qHTS assay for identification of artifact compounds. (AID 1845222).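 Also: NLuc secreted into diluted conditioned medium of S16 cells; 0% = DMSO and -100% = no enzyme.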 In outline: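 qHTS format, against NLuc in S16 cell-conditioned medium. Nano-Glo substrate 1:100 was added after 15 min at room temperature. Luminescence was taken after a further 5 min.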

Another experiment concerns CRL-7250. Put plainly: Cytotoxic Profiling of Annotated Libraries Using Quantitative High-Throughput Screening (AID 1296008). Also: nearly all actives have a fitted effect of over 60% in size. Also: potency is read from the fitted curve at half-maximal effect. As to max response: % is scaled to controls: 0 for no effect and ±100 for the full control effect. The following applies: Five cell lines viability, CellTiter-Glo ATP luminescence, 48-72 h; max response: hits give low values. In outline: (§1)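 Cells exposed to compounds for 48 or 72 hr at 37 degrees Celsius. Viability read as ATP-coupled luminescence with CellTiter-Glo after 10 min at room temperature.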

A further experiment has as its system C33A. Put plainly: Primary qHTS to identify gynecologic anti-cancer compounds using libraries of approved drugs and bioactive compounds (AID 1345084). Also: nearly all actives have a fitted effect of over 55% in size. Also: potency is read from the fitted curve at half-maximal effect. The following applies: Gynecologic cancer cell panel viability, ATPlite luminescence, 48 h; series mostly up to 57.5 µM. In outline: (§2)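 Luminescence from the ATPlite ATP-monitoring reagent indicates viable cell number; lower signal means cytotoxicity. Cells received compound 16 h after seeding and were exposed for 48 h across five concentrations.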

For the next experiment, the system named is CAOV3. The description is as above. As to conditions: Gynecologic cancer cell panel viability, ATPlite luminescence, 48 h; series mostly up to 57.5 µM. In outline: as §2
For another experiment, the system named is CASKI. The description is as above. The following applies: Gynecologic cancer cell panel viability, ATPlite luminescence, 48 h; series mostly up to 57.5 µM. In outline: as §2
For the next experiment, the system named is Es-2. The experiment is described as above. As to conditions: Gynecologic cancer cell panel viability, ATPlite luminescence, 48 h; series mostly up to 57.5 µM. In outline:
as §2

The subject of a further experiment is Hek293T. Described as above. As to conditions: Gynecologic cancer cell panel viability, ATPlite luminescence, 48 h, control line for the selectivity index; series mostly up to 57.5 µM. In outline: as §2
The next experiment relates to JEG-3. Described as above. As to conditions: Gynecologic cancer cell panel viability, ATPlite luminescence, 48 h; series mostly up to 57.5 µM. In outline: as §2
For another experiment, the system named is OV90. The description is as above. The following applies: Gynecologic cancer cell panel viability, ATPlite luminescence, 48 h; series mostly up to 57.5 µM. In outline: as §2
For the next experiment, the system named is PA-1. Described as above. The following applies: Gynecologic cancer cell panel viability, ATPlite luminescence, 48 h; series mostly up to 57.5 µM. In outline:
as §2

The test system of another experiment is Tov-21-G. The experiment is described as above. The following applies: Gynecologic cancer cell panel viability, ATPlite luminescence, 48 h; series mostly up to 57.5 µM. In outline:
as §2

A further experiment has as its system Tov112D. The experiment is described as above. The following applies: Gynecologic cancer cell panel viability, ATPlite luminescence, 48 h; series mostly up to 57.5 µM. In outline:
as §2

A short description of experiment [8]: Primary fluorescence-based thiol-reactive (MSTI) qHTS assay for identification of artifact compounds. (AID 1845221).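 Also: thiol-reactive compounds lower the probe fluorescence signal; nearly all actives have a fitted effect of over 65% in size.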 In outline:
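Compounds were incubated 1 h at room temperature in the dark with the MSTI probe (4 uM) in PBS pH 7.4, 2% DMSO. Signals were normalized between Acetyl-MSTI and MSTI.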

The next experiment has as its system NIH3T3. Put plainly: Cytotoxic Profiling of Annotated Libraries Using Quantitative High-Throughput Screening (AID 1296008). Also: nearly all actives have a fitted effect of over 60% in size. Also: potency is read from the fitted curve at half-maximal effect. As to max response: % is scaled to controls: 0 for no effect and ±100 for the full control effect. As to conditions: Five cell lines viability, CellTiter-Glo ATP luminescence, 48-72 h; max response: hits give low values. In outline:
as §1

Sequence of Glutathione peroxidase 1 (Homo sapiens) (P07203 whole entry, looked up): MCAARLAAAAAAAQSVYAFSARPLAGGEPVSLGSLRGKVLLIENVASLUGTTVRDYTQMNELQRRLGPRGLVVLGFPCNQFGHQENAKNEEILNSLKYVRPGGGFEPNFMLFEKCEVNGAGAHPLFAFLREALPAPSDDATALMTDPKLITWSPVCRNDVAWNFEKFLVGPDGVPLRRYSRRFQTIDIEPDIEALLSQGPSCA
Sequence of Calcium and integrin-binding protein 1 (Homo sapiens) (Q99828 whole entry, looked up): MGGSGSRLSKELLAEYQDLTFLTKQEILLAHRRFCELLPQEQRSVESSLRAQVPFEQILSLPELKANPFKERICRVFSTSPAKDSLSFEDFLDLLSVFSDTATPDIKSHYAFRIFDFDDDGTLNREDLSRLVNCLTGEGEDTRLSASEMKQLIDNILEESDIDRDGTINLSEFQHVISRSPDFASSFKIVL
Sequence of Phospholipid hydroperoxide glutathione peroxidase GPX4 (Homo sapiens) (P36969 whole entry, looked up): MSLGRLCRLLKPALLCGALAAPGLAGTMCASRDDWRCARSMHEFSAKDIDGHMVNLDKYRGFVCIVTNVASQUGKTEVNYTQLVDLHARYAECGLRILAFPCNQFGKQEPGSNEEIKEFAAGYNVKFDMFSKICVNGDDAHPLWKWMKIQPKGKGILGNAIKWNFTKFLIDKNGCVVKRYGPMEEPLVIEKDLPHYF

Turning to `CCC1CN2CCc3cc(OC)c(OC)cc3C2CC1CC1=NCCc2cc(O)c(OC)cc21` (stereo not drawn), the Potency result in experiment [1], in experiment [2], in [3], in [4], in experiment [5] and in [7] was “inactive” each time. Also, the Potency entry with C33A, in the experiment with CAOV3, in the experiment on CASKI, with Es-2, in the experiment on Hek293T and in the experiment on JEG-3 was “inactive” throughout. In addition, the Potency entry with OV90, in the experiment with PA-1, in the experiment on Tov-21-G and with Tov112D was “inactive” throughout. The compound was called inactive in experiment [6]. Moreover, in the experiment on CRL-7250, the max response is -0.358%.

Take `COC1(C[S@@](=O)c2ccccc2)CCN(CCc2c[nH]c3ccc(F)cc23)CC1`: the Potency result in experiment [1], in [2], in experiment [3], in experiment [4], in [5] and in [8] was “inactive” each time. The Potency entry (in [7]; in the experiment on C33A; in the experiment on CAOV3; in the experiment with CASKI; with Es-2; with Hek293T) was “inactive” throughout. For the same compound, the Potency entry with JEG-3, in the experiment with OV90, in the experiment with PA-1, in the experiment on Tov-21-G and with Tov112D was “inactive” in each case. For the same compound, the results for the max response in the experiment on CRL-7250 and in the experiment on NIH3T3 were 3.05% and 1.71%, respectively.

As for `CN1C(=O)C(Cc2ccc3ccccc3c2)N=C(c2ccc(O)cc2)c2cc(Cl)ccc21` (stereo not drawn), the Potency result in experiment [1], in experiment [3], in experiment [4], in experiment [5], in [8] and in experiment [7] was “inactive” each time. Also, the Potency entry in the experiment on C33A, with CAOV3, in the experiment with CASKI, in the experiment on Es-2, in the experiment with Hek293T and in the experiment on JEG-3 was “inactive” throughout. Further, the Potency result in the experiment with OV90, in the experiment on PA-1, in the experiment on Tov-21-G and in the experiment with Tov112D was “inactive” throughout. For the same compound, the result in experiment [6] was inactive. Besides, the max response with CRL-7250 is -21.8%; with NIH3T3 it was -0.878%.

Take `CC1(C)C(=O)N(c2ccc(C#N)c(C(F)(F)F)c2)C(=S)N1c1ccc(C(N)=O)c(F)c1`: the Potency entry in experiment [1], in experiment [2], in experiment [3], in [4], in [5] and in experiment [8] was “inactive” each time. Further, the Potency entry (in experiment [7]; in the experiment with C33A; with CASKI; in the experiment with Es-2; with Hek293T; in the experiment on JEG-3) was “inactive” in each case. Besides, the Potency result in the experiment on OV90, with PA-1, in the experiment with Tov-21-G and in the experiment with Tov112D was “inactive” each time. Further, in experiment [6], the compound was called inactive. Further, the max response is 4.24% with CRL-7250 and 0.467% with NIH3T3.

Consider `O=C(C[C@@H]1NCCC[C@H]1O)Cn1cnc2ccccc2c1=O`, for which the Potency entry in experiment [1], in [2], in [3], in experiment [4], in experiment [5] and in [8] was “inactive” each time. In addition, in [7], the Potency entry is “inactive”. Also, the result in [6] was inactive. The Potency in the experiment with CRL-7250 was 231 nM (active); in the experiment on NIH3T3, 366 nM (active); in the experiment with C33A it was 631 nM (active); in the experiment with CASKI, 1780 nM (active); in the experiment on Es-2, 1410 nM (active); with Hek293T, 447 nM (active). Further, the Potency was 11200 nM (active) with OV90, 282 nM (active) in the experiment on PA-1, 794 nM (active) with Tov-21-G and 631 nM (active) with Tov112D.
